Hits are enriched below; roughly 0.52% of the tested compounds scored in any of these assays.
aGlu spleen mod: lysosomal alpha-glucosidase (human) modulation; human spleen homogenate, 4-MU-alpha-glucoside fluorescence; Potency, µM (highest dose often 79.9 µM), inactives show at the top dose activity change, negative = inhibition, usual class: inhibitors; hit rate 0.006% among 240,000; AID 2112;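 further: 0% = enzyme with vehicle and -100% = no enzyme basal signal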
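Compounds were titrated against alpha-glucosidase in spleen homogenate at pH 5.0, with 1 mM 4-methylumbelliferyl substrate for 40 min at 37 C. Reactions were quenched with pH 10 NaOH/glycine and fluorescence measured.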
Lamin A splicing: LMNA splicing modulation. hit rate 0.01% among 200,000. AID 1487. HeLa LMNA splicing GFP/RFP minigene ratio, 48 h. Potency, µM (highest dose often 46.1 µM), without a hit: top-dose ratio change, negative = inhibition, hits mostly inhibitors; active means well fitted inhibition curve with a large enough effect in the signal ratio, with a control signal flat, not every such curve was filed as active; inconclusive means small, poorly fitted or top-dose-only effect, or effect the other way, or a change in a side signal; the % refers to the signal ratio
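S3 HeLa stable clones carrying a lamin A-EGFP splicing minigene plus DsRed2 were seeded at 600 cells/well in Opti-MEM with 2% FBS, pin-dosed and incubated 48 h at 37°C. Acumen cytometry (488 nm) gave the GFP/RFP total-intensity ratio.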
GAA glycogen mod: GAA glycogen-cleavage inhibition or activation; Potency, µM (top dose mostly 76.4 µM), inactives show top-dose activity change, negative = inhibition, hits mostly inhibitors; hit rate 0.38% among 300,000; recombinant GAA, glycogen substrate, Amplex Red glucose oxidase fluorescence; P10253;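 further: 0% = full enzyme reaction and -100% = no-enzyme basal signal; the screen sought inhibitors and activators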
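Recombinant enzyme (4 nM final) with compounds titrated up to 77 uM and bovine liver glycogen (30 ug) in citrate pH 5.0, 0.01% Tween-20, 37 C 40 min. Released glucose detected by Amplex Red/glucose oxidase (Ex 573/Em 610); AC50 from Hill fits.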
KinaseGlo FLuc: blocks Kinase-Glo luciferase, a counter-screen artifact | Q27757 | Kinase-Glo luciferase, ATP luminescence, 8 min | Potency, µM (titrated, usually from 38.3 µM), for the others: at the highest dose activity change, negative = inhibition, usual class: inhibitors | hit rate 0.28% among 200,000; further: nearly all actives have a fitted effect of over 60% in size
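Substrate mix (final 50 mM imidazole pH 7.2, 50 mM KCl, 7 mM MgCl2, 10 uM ATP, 0.01% Tween 20, 0.05% BSA) plus pin-tool compound, then Kinase-Glo detection mix; 8 min ambient, luminescence read.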
GAA inh: blocks human lysosomal alpha-glucosidase; P10253; purified human GAA, 4-MU-alpha-glucoside fluorescence; Potency, µM (top dose mostly 76.9 µM), for inactives: at the top dose activity change, negative = inhibition, usual class: inhibitors; hit rate 0.005% among 200,000;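 further: plate controls were uninhibited enzyme wells for no effect and no-enzyme background for full effect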
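Fluorogenic assay: 4 nM human alpha-glucosidase with 400 uM 4-methylumbelliferyl-alpha-D-pyranoside in 50 mM citrate/phosphate, 0.005% Tween-20, pH 5.0, 20 min at room temperature. Compounds tested up to 77 uM; AC50 from Hill fits.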
N370S GC: N370S glucocerebrosidase modulation, Gaucher chaperone candidate; N370S GC spleen homogenate, 4MU-glucoside fluorescence; Potency, µM (titrated, usually from 59.4 µM), for inactives: at the top dose activity change, negative = inhibition, actives largely listed as inhibitors; hit rate 0.092% among 330,000; AID 2101;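 further: 0% = full enzyme activity and -100% = no enzyme basal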
Active calls of the source: *; ? = inconclusive; / = no result given; [ ] = remark or other dose. Unless noted, the call rests on the fitted dose curve; in most records, active means well fitted curve in the direction sought with a large enough effect; inconclusive means small, poorly fitted or top-dose-only effect, or another doubt; inactive means no such curve, though single readings can be large; an effect the other way counts as inactive or inconclusive. Unless noted, on the % scale 0 is the no-effect control and ±100 the full control effect; potency means the concentration at half of the fitted maximal effect.

SMILES	aGlu spleen mod	Lamin A splicing	GAA glycogen mod	KinaseGlo FLuc	GAA inh	N370S GC
COc1ccc(C2C(=O)N(C3CCC(C)CC3)CC(=O)N2C2CCCCC2)cc1OC (stereo unspecified)	/	4.3%[46 µM]	/	/	/	/
Cc1cccc(NC(=O)C2CCN(S(=O)(=O)c3cccc4nsnc34)CC2)c1C	/	/	17.9%[76.3 µM]	/	/	/
Nc1ccc2nc(-c3ccccn3)[nH]c2c1	-2.3%	?	?	11.2µM*	-4.2%	-13.0%
COc1cc(OC)cc(C(=O)NNC(=O)c2ccccn2)c1	-1.1%	?	-9.0%	-2.0%	1.0%	0.8%
O=C(Nc1cccc(O)c1)C(=O)Nc1ccccn1	1.3%	-2.0%	3.6%	4.47µM*	6.5%	0.7%
CO[C@@H]1CC[C@@]2(C)[C@@H](CC[C@@]3(C)[C@H]2CC=C2[C@H]4CC(C)(C)[C@H](O)[C@@H](OC(C)=O)[C@]4(CO)[C@H](O)C[C@]23C)[C@@]1(C)CO (tested in a mixture with another compound)	6.9%[29.1 µM]	-20.0%	/	-0.2%[17.1 µM]	/	-26.4%[21.6 µM]
CCOC(=O)c1[nH]c2cc(OC)c(OC)cc2c1N	7.2%	-1.5%	28µM*	1.0%	-1.1%	0.1%
CNC(=O)CSc1nnc(NC(=O)Nc2ccccc2)s1	/	4.3%[46 µM]	/	/	/	/
O=C1/C(=C\c2ccc(O)c(O)c2)C(c2ccccc2)=NN1c1ccccc1	-2.3%	-0.1%[46 µM]	3.98µM*	-10.1%	4.0%	4.3%
O=C(COC(=O)c1ccccc1[N+](=O)[O-])c1ccc(C2CCCCC2)cc1	3.0%	?	3.0%	11.2µM*	-3.1%	15.8%
C#CCOCCOCCOCCNc1nc(N2CCN(C(=O)CCCCCCCCCCNC(=O)[C@H](CCCCN)n3cc(CCO)nn3)CC2)nc(N2CCN(C(=O)CCCCCCCCCCNC(=O)[C@H](CCCCN)n3cc(C[C@@H](C)CC)nn3)CC2)n1	/	/	/	/	/	14.1µM*
COc1ccc(N(CC(=O)NCCc2cccc(C)c2)S(=O)(=O)c2c(C)nn(C)c2C)cc1	/	/	-9.6%[76.3 µM]	/	/	/
Cc1ccc(C)c(NC(=O)CSc2nc3nccnc3c(=O)n2CCc2c[nH]c3ccccc23)c1	/	1.5%[46 µM]	6.8%[76.3 µM]	/	/	/
Oc1ccc(N2CCN(C(c3cccnc3)c3nnnn3Cc3ccccc3)CC2)cc1 (stereo unspecified)	2.6%	?	15.7µM*	-2.6%	0.7%	?
CC(=O)/C(=N/Nc1ccccc1C)N1CCOCC1	-2.9%	14.7%	12.6µM*	-1.9%	-4.2%	-1.2%
COC(=O)NC(c1cccc(F)c1)[C@@]1(C(=O)OC)CCCC1=O (stereo partly specified)	-1.5%[17.4 µM]	/	/	/	/	-1.5%[12.8 µM]
COc1ccc(N2CCN(Cc3nc4c(c(=O)[nH]c(=O)n4C)n3Cc3ccccc3C)CC2)cc1	/	/	-10.7%[76.3 µM]	/	/	/
CCOc1ccc(N(CC(=O)NCc2ccc(OC)cc2)S(=O)(=O)c2c(C)[nH]c(=O)[nH]c2=O)cc1	/	/	-12.8%[76.3 µM]	/	/	11.2µM*
N#CC1=C(N)C2=C(N3CCCCC3)CCCC2C1(C#N)C#N (stereo unspecified)	0.7%	-3.7%	22.4µM*	-3.9%	-2.5%	-2.8%
O=C(NCc1ccccn1)C(=O)NN=C1CCCCCCC1	1.6%	11.2%[46 µM]	31.6µM*	3.2%	-7.7%	9.4%
COc1ccc(Br)cc1/C=N/N1C(=O)CSC1=S	/	/	4.6%	/	/	-2.4%
Oc1ccccc1-c1nc(NCc2ccco2)c2ccccc2n1	-17.6%	-4.6%	-13.7%	3.8%	-2.7%	21.8%
CC[C@H](C)Cc1cn([C@@H](CCCN=C(NC(=O)OC(C)(C)C)NC(=O)OC(C)(C)C)C(=O)NCCCCCCCCCCC(=O)N2CCN(C(=O)OC(C)(C)C)CC2)nn1	/	/	/	/	/	15.8µM*
Nc1ccc2nc(-c3ccccc3)[nH]c2c1	16.9%	-12.0%	?	?	?	-20.4%
O=C(c1ccncc1)c1ccc(N2CCN(C3CC(=O)N(Cc4cccs4)C3=O)CC2)cc1 (stereo unspecified)	-4.7%	2.4%[46 µM]	-7.3%	2.3%	0.7%	0.5%
CCOC(=O)C1CCCN(c2c(C(=O)c3ccc(OCC)cc3)cnc3ccccc23)C1 (stereo unspecified)	/	/	11.2µM*	/	/	/

From PubChem
